Pin1 inh = blocks the human prolyl isomerase Pin1 | Q13526 | Pin1 FP peptide displacement, HiFluor488, 10 min | Potency, µM (series often up to 115 µM), without a hit: top-dose activity, negative = inhibition, hits mostly inhibitors | actives 0.009% (n = 390,000); active means well fitted inhibition curve with a large enough effect in the polarisation, with a control signal flat, not every such curve was filed as active; inconclusive means small, poorly fitted or top-dose-only effect, or effect the other way, or a change in a side signal; inactive means no such curve, though single readings can be large or run the other way; the % refers to the polarisation; further: potency means the concentration at half of the fitted maximal effect; on the % scale 0 is the no-effect control and ±100 the full control effect
PGK inhibitor = inhibitors of T. brucei phosphoglycerate kinase | PGK/GAPDH coupled, Kinase-Glo luminescence, 60 min | Potency, µM (titrated, usually from 57.5 µM), for inactives: at the top dose activity change, negative = inhibition, usual class: inhibitors | actives 0.043% (n = 380,000) | AID 602233; further: potency means the concentration at half of the fitted maximal effect; on the % scale 0 is the no-effect control and ±100 the full control effect; nearly all actives have a fitted effect of over 60% in size
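Recombinant glycosomal PGK reaction used 1,3-bisphosphoglycerate generated in-well by GAPDH (100nM final) in 100mM TEA pH 7.6, 5mM MgCl2, 0.01% Tween-20. After 60 minutes at room temperature, ATP was read by Kinase-Glo Plus luminescence end-point.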
GRP78 ERSR act = inducers of ER stress response in human glioma cells | U87-MG GRP78 promoter luciferase reporter, 16 h | Potency, µM, inactives show at the top dose activation, hits mostly activators | actives 0.02% (n = 420,000) | AID 602332; further: potency means the concentration at half of the fitted maximal effect; series mostly up to about 76 µM; % of control where 0% means no effect; nearly all actives have a fitted effect of over 35% in size
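Stably transfected U87-MG glioma cells carrying a GRP78-based luciferase sensor; 16 h compound incubation. Luminescence end-point read 10 min after Bright-Glo addition at room temperature.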
PI5P4Ka inh = PI5P4K alpha (human) kinase inhibition | P48426 | PI5P4Kalpha enzyme, ADP-Glo luminescence, 60 min; hits give low values | max response, % | actives 1.2% (n = 330,000) | AID 652105; active means max response of -50% or lower; inconclusive means between -30% and -50%; inactive means -30% or higher; further: value at the top dose of about 77 µM; on the % scale 0 is the no-effect control and ±100 the full control effect
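ADP-Glo luminescence end-point after a 60 min room-temperature kinase reaction. PI5P4Kalpha and substrate in HEPES pH 7.4 buffer with EGTA, 0.1% CHAPS and 5% DMSO; ATP at 5 microM final.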
FEN1 inh-1 = blocks human flap endonuclease 1; Recombinant FEN1 flap cleavage, fluorescence, 15 min; AID 588795; P39748; actives 0.35% (n = 390,000); Potency, µM (series often up to 114 µM), without a hit: at the highest dose activity change, negative = inhibition, actives largely listed as inhibitors; further: potency means the concentration at half of the fitted maximal effect; on the % scale 0 is the no-effect control and ±100 the full control effect; nearly all actives have a fitted effect of over 65% in size
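Recombinant FEN1 (10 nM) was preincubated with pin-transferred compounds for 15 min at room temperature, then flap DNA substrate (50 nM final) was added. Plates were read at 0 and 15 min, and normalized concentration–response data were fitted to a four-parameter Hill equation.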
WRN helicase inh-1 = blocks human WRN helicase; AID 651768; Q14191; WRN helicase unwinding, fluorescent forked duplex, kinetic; actives 0.46% (n = 360,000); Potency, µM (top dose mostly 114 µM), for the others: top-dose activity change, negative = inhibition, most hits filed as inhibitors; further: potency means the concentration at half of the fitted maximal effect; on the % scale 0 is the no-effect control and ±100 the full control effect; nearly all actives have a fitted effect of over 55% in size
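WRN at 20 nM final was preincubated with compound for 15 min at room temperature; reaction started with 100 nM forked duplex oligonucleotide carrying fluorophore and quencher plus 2 mM ATP (final). Unwinding followed kinetically by red fluorescence (ex 525/em 598 nm).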
FEN1 inh-2 = confirmation of human FEN1 inhibitors; Potency, µM, usual class: inhibitors; FEN1 flap cleavage, TAMRA/BHQ2 fluorogenic DNA substrate; actives 79% (n = 880); shares compounds with FEN1 inh-1; AID 720498; further: potency means the concentration at half of the fitted maximal effect; nearly all actives have a fitted effect of over 60% in size
WRN helicase inh-2 = WRN helicase inhibition, cherry-pick retest. shares compounds with WRN helicase inh-1. AID 720497. actives 63% (n = 610). Potency, µM (series often up to 57.1 µM), for inactives: top-dose activity, negative = inhibition, hits mostly inhibitors. WRN helicase DNA unwinding, fluorescence kinetic; further: potency means the concentration at half of the fitted maximal effect; nearly all actives have a fitted effect of over 65% in size
TO displacement = DNA binding via thiazole orange displacement | shares compounds with WRN helicase inh-1 | thiazole orange DNA binding displacement, fluorescence | Potency, µM (top dose mostly 57.1 µM), inactives show top-dose activity change, negative = inhibition, usual class: inhibitors | actives 10% (n = 610) | AID 720499;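 further: drop in dye fluorescence marks compound binding to DNA; potency means the concentration at half of the fitted maximal effect; on the % scale 0 is the no-effect control and ±100 the full control effect; nearly all actives have a fitted effect of over 60% in size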
BLM helicase inh = BLM helicase inhibition, WRN selectivity check; shares compounds with WRN helicase inh-1; Recombinant BLM helicase DNA unwinding, red fluorescence; Potency, µM (titrated, usually from 57.1 µM), for inactives: at the highest dose activity change, negative = inhibition, actives largely listed as inhibitors; actives 60% (n = 610); AID 720503; further: potency means the concentration at half of the fitted maximal effect; nearly all actives have a fitted effect of over 60% in size
The depositor's hits bear a star; i = inactive; ? = inconclusive; . = no result shown; [ ] = remark or other dose. A selection: hits, their analogues and other compounds. The true share with any hit is near 1.3%. Unless noted, the call rests on the fitted dose curve; in most records, active means well fitted curve in the direction sought with a large enough effect; inconclusive means small, poorly fitted or top-dose-only effect, or another doubt; inactive means no such curve, though single readings can be large; an effect the other way counts as inactive or inconclusive.

SMILES	Pin1 inh	PGK inhibitor	GRP78 ERSR act	PI5P4Ka inh	FEN1 inh-1	WRN helicase inh-1	FEN1 inh-2	others
Nc1ccc2nc(-c3ccc(N)c(Cl)c3)[nH]c2c1	?	-5%	-7%	-63*	50µM*	?	21*
COCCN1C(=O)/C(=C/c2ccc(OCc3ccc(C(=O)O)cc3)c(OC)c2)SC1=Nc1ccccc1	.	-1%	-5%	-2	-18%	?	.	WRN helicase inh-2=27µM*;TO displacement=?;BLM helicase inh=27µM*
Cc1nc(SCc2ccccc2Cl)c(C#N)c(C)c1C	-9%	i	1%	.	-3%	.	.
CC(=O)c1ccc(N=Nc2ccc(C)cc2)cc1	-2%	4%	-7%	11	13%	-1%	.
COc1ccc(-c2nnc(Nc3nc4c(OC)cccc4s3)o2)cc1	?	-16%	6%	.	?	45µM*	.	WRN helicase inh-2=9.6µM*;TO displacement=-14%;BLM helicase inh=7.6µM*
COc1ccc(C(=O)C=Cc2ccc(OCc3ccccc3)c(OC)c2)cc1OC	.	-8%	1%	4	.	-3%	.
COc1cc(NS(=O)(=O)c2ccc(NC(=S)NC(=O)c3sc4cc(F)ccc4c3Cl)cc2)nc(OC)n1	?	-5%	-2%	?	?	?	?	WRN helicase inh-2=22µM*;TO displacement=-21%;BLM helicase inh=24µM*
Cc1cc2c(s1)c1cnn(Cc3c(Cl)cccc3Br)c(=O)c1n2C	-1%	.	.	.	.	.	.
CN1CCc2nc(SCC(=O)Nc3ccc(OC(F)(F)F)cc3)c(C#N)c(-c3cccs3)c2C1	12%	4%	-5%	-20	-1%	?	.	WRN helicase inh-2=19µM*;TO displacement=3.4µM*;BLM helicase inh=24µM*
Cn1nnnc1SCC1=C(C(=O)O)N2C(=O)[C@@H](NC(=O)[C@H](OC=O)c3ccccc3)[C@H]2SC1	.	.	-3%	.	.	.	.
CC(C)Cn1c(N)c(C(=O)COC(=O)c2ccc([N+](=O)[O-])o2)c(=O)n(C)c1=O	-1%	-9%	4%	-7	?	2%[11.6 µM]	9.5*
Cc1cc2c(s1)c1cnn(Cc3ccccc3)c(=O)c1n2C	-4%	.	.	.	.	.	.
O=C(O)c1ccc(-n2cccc2/C=C2\SC(=O)N(Cc3ccc(Cl)cc3)C2=O)cc1	.	.	.	.	.	.	76*	WRN helicase inh-2=9.6µM*;TO displacement=-28%;BLM helicase inh=8.6µM*
O=C(NNc1cc(N2CCOCC2)nc(N2CCOCC2)n1)c1ccc([N+](=O)[O-])cc1	?	-6%	-3%	6	-1%	0%[11.6 µM]	?
COc1ccc(-c2csc(NC(=S)NC(=O)c3cccs3)n2)cc1Br	-1%	5%	-6%	0	-6%	-36%	.
c1cnc(N2CCN(c3ncc4c(n3)CCNC4)CC2)nc1	-1%	-2%	-3%	.	8%	.	15*	WRN helicase inh-2=22µM*;TO displacement=?;BLM helicase inh=?
COc1ccc(O)c(C(=O)c2cc(SCC(=O)O)c3nc4sc5c(c4c(=O)n3c2)CCCC5)c1	.	-1%	1%	?	?	25µM*	38*	WRN helicase inh-2=22µM*;TO displacement=?;BLM helicase inh=5.4µM*
O=C1/C(=C/c2ccco2)SC(=S)N1c1cccnc1	.	?	-1%	-105*	28µM*	13µM*	.	WRN helicase inh-2=22µM*;TO displacement=-22%;BLM helicase inh=8.6µM*
O=C1CCCC2=C1C(c1ccco1)Nc1ccc3ccccc3c12 (stereo not given)	.	?	-4%	-64*	50µM*	18µM*	76*	WRN helicase inh-2=15µM*;TO displacement=-28%;BLM helicase inh=3µM*
O=C(O)c1ccc2nc(-c3ccco3)c(-c3ccco3)nc2c1	?	?	-1%	?	35µM*	?	15*	WRN helicase inh-2=4.3µM*;TO displacement=3.8µM*;BLM helicase inh=12µM*
COc1ccccc1C1c2c(ncn(-c3ccccc3)c2=N)Oc2ccc3ccccc3c21 (stereo not given)	52%	.	.	.	.	.	11*
CC(C)c1ccc(N2C(=O)/C(=C/N(C)C)SC2=S)cc1	?	-17%	-1%	-27	32µM*	20µM*	30*	WRN helicase inh-2=12µM*;TO displacement=-20%;BLM helicase inh=14µM*
CN(C)c1nc(N2CCN(c3ccc(F)cc3)CC2)c(C#N)c(=O)o1	-10%	i	-5%	15	7%	-4%	.
CO[C@H]1[C@H](NC(=O)c2ccsc2)c2ccccc2C12CCN(Cc1c(O)ccc3ccccc13)CC2	.	.	1%	.	.	.	.
O=[N+]([O-])c1ccc2nc(CCCO)[nH]c2c1	-10%	-4%	-2%	4	-19%	-6%	.
SMILES	Pin1 inh	PGK inhibitor	GRP78 ERSR act	PI5P4Ka inh	FEN1 inh-1	WRN helicase inh-1	FEN1 inh-2	others
Cc1cccnc1-c1cccc2c1OC(CNC(=O)C1CCCc3c1[nH]c1ccccc31)C2 (stereo not given)	.	.	-1%	.	.	.	.
CCOC(=O)c1c(-c2cc(OC)c(OC)c(OC)c2)csc1NC(=O)c1ccccc1	.	-3%	-3%	10	.	-13%	.
O=C(O)CSc1cc(NS(=O)(=O)c2ccc(Cl)cc2)c2ccccc2c1O	?	-1%	5%	-55*	35µM*	13µM*	76*	WRN helicase inh-2=?;TO displacement=-12%;BLM helicase inh=?
O=C(CSc1nnc(-c2cnccn2)n1Cc1ccco1)c1ccc(Cl)cc1	3%	i	0%	.	9%	?	.	WRN helicase inh-2=-13%;TO displacement=-17%;BLM helicase inh=-23%
O=C(NCCc1nnc2n1CCN(Cc1ccc(F)c(F)c1)CC2)c1ccoc1	.	.	-4%	.	.	.	.
Cc1nc(C)c(CC(=O)N2CCOc3ccc(CN4CCOCC4)cc3C2)s1	.	.	-5%	.	.	.	.
O=C(NCC1(N2CCCCC2)CCCCC1)c1ccc(-n2cc(NC(=O)c3cccnc3)cn2)cc1	.	.	-7%	.	.	.	.
CN(C)CCCN1C(=O)c2cc3ccccc3cc2C1=O	-1%	6%	0%	4	1%	1%	.
COc1ccc(S(=O)(=O)Nc2cc(Sc3ncn[nH]3)c(O)c3ccccc23)cc1	?	.	-11%	.	6.3µM*	9.5µM*	?	WRN helicase inh-2=24µM*;TO displacement=-14%;BLM helicase inh=?
O=S(=O)(c1ccc2c(c1)OCCO2)N1CCN(S(=O)(=O)c2cccc3cccnc23)CC1	23%	.	.	.	.	.	.
Cc1cccc(C)c1NC(=O)CN1C(=O)S/C(=C\c2cccn2-c2cccc(C(=O)O)c2)C1=O	.	-9%	-6%	-69*	50µM*	?	76*
CC1(C)CCCN(C(=O)c2coc(=O)c(Br)c2)C1	.	6.3µM*	-6%	-82*	56µM*	18µM*	.	WRN helicase inh-2=1.9µM*;TO displacement=?;BLM helicase inh=0.48µM*
Cc1ccc(C)c(NC(=O)C2(C)CCN2C(=O)C(C)C)c1 (stereo not given)	.	.	-2%	1	.	1%	.
COc1ccc(C2Nc3ccccc3C(=O)N2Cc2ccccc2OC)cc1COc1ccc(NC(C)=O)cc1 (stereo not given)	24%	.	.	.	.	.	.

Screening data (PubChem)
